Screens (PubChem BioAssay)
In the library only some 12% were active in any assay of this set; here they are far more common.
Sfp PPTase inh = blocks B. subtilis Sfp PPTase activity; Biochemical Sfp PPTase activity, qHTS; Q9F4F7; 310,000 tested, 3.5% active; Potency, µM, for inactives: largest response in the series, negative = inhibition, usual class: inhibitors;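 further: the enzyme is Sfp with the accession as filed and its product quenches rhodamine fluorescence; 0% = enzyme reaction without inhibitor and -100% = no enzyme wells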
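Compounds were incubated with enzyme (final 15 nM) for 15 min at room temperature before substrate addition started the reaction. Fluorescence at 525 nm excitation, 598 nm emission was recorded immediately and after 30 minutes.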
JMJD2A Tudor inh = JMJD2A Tudor domain (human) inhibition; O75164; AlphaScreen JMJD2A-Tudor / H3K4me3 peptide binding; Potency, µM (doses to about 114 µM), for the others: top-dose activity change, negative = inhibition, hits mostly inhibitors; 390,000 tested, 4.4% active; AID 504339; further: on the % scale 0 is the no-effect control and ±100 the full control effect; nearly all actives have a fitted effect of over 50% in size
HP1b binding inh = blocks HP1-beta chromodomain binding to methylated histone tails | P83916 | AlphaScreen HP1-beta / biotin-H3K9me3 peptide binding | Potency, µM (series often up to 114 µM), without a hit: at the top dose activity change, negative = inhibition, actives largely listed as inhibitors | 390,000 tested, 0.56% active; further: nearly all actives have a fitted effect of over 70% in size
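HP1-beta protein (50 nM final) preincubated 30 min at room temperature with biotinylated H3(1-18)K9me3 peptide (50 nM) in PBS pH 7.4, 0.01% Tween-20, then compound added for 30 min. AlphaScreen streptavidin donor/nickel chelate acceptor beads (10 ug/mL final), 30 min dark, luminescence read.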
BAZ2B inh = inhibitors of human BAZ2B bromodomain. Q9UIF8. AlphaScreen BAZ2B-H3K14Ac peptide displacement. Potency, µM (top dose mostly 114 µM), for inactives: at the highest dose activity change, negative = inhibition, most hits filed as inhibitors. 360,000 tested, 4.4% active; further: on the % scale 0 is the no-effect control and ±100 the full control effect; nearly all actives have a fitted effect of over 60% in size
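AlphaScreen luminescence quantifies BAZ2B engagement of H3K14Ac peptide; the protein and biotinylated peptide are both at 50 nM final, buffer PBS pH 7.4 with 0.01% Tween-20, all steps at room temperature.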
G9a block = blocks human histone lysine methyltransferase G9a; Q96KQ7; Potency, µM (doses to about 102 µM), for inactives: at the highest dose activity, negative = inhibition, actives largely listed as inhibitors; 350,000 tested, 8.8% active; AID 504332; G9a H3K9 monomethylation, AlphaScreen, 2 h; further: on the % scale 0 is the no-effect control and ±100 the full control effect; nearly all actives have a fitted effect of over 75% in size
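Compounds were preincubated with 20 nM G9a for 15 min, after which biotinylated H3K9 peptide (500 nM) and SAM (20 uM) started a 2 h room-temperature reaction. Monomethylated product was quantified by antibody-based AlphaScreen chemiluminescence.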
L3MBTL1 block = inhibitors of human L3MBTL1 | AlphaScreen L3MBTL1–H3K9me1 peptide binding | Potency, µM (series often up to 57.1 µM), for inactives: top-dose activity, negative = inhibition, hits mostly inhibitors | 230,000 tested, 0.66% active | AID 485360; further: on the % scale 0 is the no-effect control and ±100 the full control effect; nearly all actives have a fitted effect of over 60% in size
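Read-out is AlphaScreen signal from streptavidin donor and nickel chelate acceptor beads (10 ug/mL final each) bridging L3MBTL1 (50 nM) and biotinylated K9-monomethylated H3(1-15) peptide (75 nM), after 30 min compound exposure at room temperature.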
* = called active by the depositor; ? = inconclusive; . = not tested or not shown; [ ] = dose if it differs, or a comment. The call rests on the fitted dose curve; in most records, active means well fitted curve in the direction sought with a large enough effect; inconclusive means small, poorly fitted or top-dose-only effect, or another doubt; inactive means no such curve, though single readings can be large; an effect the other way counts as inactive or inconclusive. Potency means the concentration at half of the fitted maximal effect.

SMILES	Sfp PPTase inh	JMJD2A Tudor inh	HP1b binding inh	BAZ2B inh	G9a block	L3MBTL1 block
CC(=O)c1cc2c(cc1NC(=O)c1ccc(C)cc1)OCCO2	-1%	-19%	25%	12%	.	18%
CC[C@H](C)[C@H](N)C(=O)N[C@@H](CC(N)=O)C(=O)N1CCC[C@H]1C(=O)N[C@H](C(=O)N[C@@H](Cc1ccc(O)cc1)C(=O)N[C@@H](CCCN=C(N)N)C(=O)N[C@@H](CC(C)C)C(=O)N[C@@H](CCCN=C(N)N)C(=O)N[C@@H](Cc1ccc(O)cc1)C(N)=O)[C@@H](C)CC	1%	.	.	.	.	.
COc1ccc(N(C(=O)/C=C/c2ccccc2)C2=CC3CCC(C2)N3C)cc1 (stereo unspecified)	10%	-3%	29%	-27%	-30%	.
CCOC(=O)Cn1nnnc1CN(Cc1cccs1)Cc1cc2cc(C)cc(C)c2[nH]c1=O	16µM*	-30%	10%	-22%	?	.
Cc1ccccc1CCNC(=O)c1ccc2c(c1)nc1n2CCC(C)C1 (stereo unspecified)	.	-7%	23%[57 µM]	3%	-13%[59 µM]	.
CCCCN(C(=O)C1CCN(C(=O)c2ccccc2C)CC1)c1c(N)n(CC(C)C)c(=O)[nH]c1=O	.	-5%	19%	.	.	.
O=C1CC(SCc2nc3ccccc3[nH]2)C(=O)N1c1ccc(Cl)cc1 (stereo unspecified)	-8%	-16%	43%	0%	18µM*	-5%
CN(C)c1ccc(-c2sc(Nc3ccccc3)n[n+]2-c2ccc(F)cc2)cc1	-10%	?	1%	10%	.	60%
O=C(CN1C(=O)COc2ccccc21)NCCCN1CCN(Cc2ccccc2)CC1	9%	-21%	16%	-2%	9%[12.7 µM]	-12%[11.4 µM]
Cc1[nH]c2ccc(C(=O)NC3CCC(C)CC3)cc2c1C (stereo unspecified)	12%	-1%	55%	-35%	-3%	.
Cc1cc(NC(=O)c2cc(-c3ccccc3C)nc3ccccc23)no1	1%	-21%	12%	-4%	11%[59 µM]	-6%
CC1=C([N+](=O)[O-])C(c2ccc(Cl)cc2)NC(=O)N1 (stereo unspecified)	24%	-10%	54%	-18%	6%	-4%
CN1CCN(CCC(=O)Nc2ccc3c(c2)OCO3)CC1	-10%	3%	38%	-2%	7%[59 µM]	?
CCOC(=O)C(=O)CC(=O)c1ccc2c(c1)OCCO2	-24%	-26%	7%	50µM*	20µM*	-2%
COc1cc(C2Nc3c(F)cccc3C3C=CCC32)cc(Br)c1OC (stereo unspecified)	40µM*	-10%	20%	?	.	-2%
COc1ccc(N2CCN(CC(O)COCc3ccccc3)CC2)cc1 (stereo unspecified)	8%	?	1%	56µM*	40µM*	-13%
Oc1ccc(O)c(Cc2nc3ccccc3[nH]2)c1	35µM*	10µM*	?	-34%	3.2µM*	-18%
S=C(Nc1ccc2nc(-c3ccccn3)c(-c3ccccn3)nc2c1)N1CCCCCC1	40µM*	-2%	57%	-1%	20µM*	24%
CC1=NN(c2nc(-c3ccc(C)cc3)cs2)C(=O)C1N=Nc1cccc(O)c1 (stereo unspecified)	-15%	14µM*	?	?	40µM*	?
N=c1n(CC(=O)c2ccc([N+](=O)[O-])cc2)c2ccccc2n1Cc1ccccc1	?	-19%	6%	?	45µM*	0%
Cc1cccc(NCc2cc(Cl)ccc2O)n1	6%	-5%	21%	13%	2%[59 µM]	-7%
CCCC1CC(=O)NC1(C(=O)OCC)C(=O)OCC (stereo unspecified)	.	2%	29%	.	.	.
COc1ccc(NC(=O)c2ccc(Cc3ccc(C)cc3)o2)cc1	-4%	0%[57.1 µM]	27%	4%	?	0%
Cc1c(C)n(C(=O)CN2CCN(c3ccccc3)CC2)c2ccccc12	?	?	-19%	?	50µM*	.
Cc1cccc(N2CCN(C(=O)c3ccc4[nH]c(C)c(C)c4c3)CC2)c1C	.	?	-38%	.	.	-26%
C[n+]1c(-c2ccccc2)cc2c(=Cc3ccc([N+](=O)[O-])cc3)c3ccccc3n21	.	45µM*	?	.	.	.
COc1ccc(CCNC(=O)CSc2nnnn2-c2cccc(C(C)=O)c2)cc1OC	.	-13%	31%	-16%	2%[59 µM]	.
FC(F)(F)c1ccccc1-c1ccc2ncnc(NCc3cccs3)c2c1	11%	.	.	.	-8%[0.501 µM]	.
N#Cc1c(NC(=O)CCCC(=O)O)sc2c1CCCCC2	56µM*	0%	10%	23%	29%[59 µM]	34%
